# Measurements: the supplement of paper PMC12494721
# Structures can show the parent of a compound that is named as a salt.
# Test system: Ruminococcus gnavus DSM 108212
# Assay: fold change of Tryptamine concentration vs plate DMSO controls (fold change (ratio)); higher = more amine produced, active = hit call of the paper (significant change in both replicates, either direction)
# Details: incubation time: 27 h, anaerobic, 37 °C
# Procedure, shortened: (§1)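 Using LC–triple-quadrupole MS with dynamic MRM, amines were quantified against external calibration curves and corrected for drift within each batch. Samples were whole anaerobic mGAM cultures of four gut strains, grown 27 h at 37 °C from OD 0.1 before 1:1 dilution, extracted with cold acetonitrile/methanol containing 0.1% formic acid and centrifuged. Compounds were present at 20 µM final (sweeteners at 50 µM final). The numbers are fold changes versus plate DMSO controls, each the mean of 2 biological replicates.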
row,SMILES,fold change of Tryptamine concentration
1,CCOC(=O)c1c(N)sc2c1CCN(Cc1ccccc1)C2 [Tinoridine hydrochloride] (20 µM),0.922 (inactive)
2,C/C(=C1\CCOC(=O)S1)N(C=O)Cc1cnc(C)nc1N [Cycotiamine] (20 µM),1.03 (inactive)
3,CCN1CCN(C(=O)N[C@@H](C(=O)N[C@@H]2C(=O)N3[C@@H]2SC(C)(C)[C@@H]3C(=O)O)c2ccccc2)C(=O)C1=O [Piperacillin sodium salt] (20 µM),0.0274 (active)
4,CN1CCN2c3ccccc3Cc3ccccc3C2C1 (configuration not stated) [Mianserine hydrochloride] (20 µM),0.998 (inactive)
5,O=C(Oc1cccc2cccnc12)c1ccccc1 [Benzoxiquine] (20 µM),1.03 (inactive)
6,Cc1cc(=O)n(-c2ccccc2)n1C [Antipyrine] (20 µM),1.01 (inactive)
7,O=C1c2cccc(O)c2C(=O)c2c(O)cccc21 [Danthron] (20 µM),1 (inactive)
8,Cc1c(Nc2ncccc2C(=O)O)cccc1C(F)(F)F [Flunixin meglumine] (20 µM),0.992 (inactive)

# Test system: Escherichia coli IAI1
# Assay: fold change of Putrescine concentration vs plate DMSO controls (fold change (ratio)); higher = more amine produced, active = hit call of the paper (significant change in both replicates, either direction)
# Details: incubation time: 27 h, anaerobic, 37 °C
# Procedure, shortened: as §1
row,SMILES,fold change of Putrescine concentration
1,COc1ccc(CC(C)NCC(O)c2ccc(O)c(NC=O)c2)cc1 (configuration not stated) [Formoterol fumarate] (20 µM),1.03 (inactive)
2,CCN(CC)CCc1nc(-c2ccccc2)no1 [Oxolamine citrate salt] (20 µM),0.967 (inactive)
3,O=C(O)c1cc(-c2ccc(F)cc2F)ccc1O [Diflunisal] (20 µM),1.07 (inactive)
4,NC(=O)NC1NC(=O)NC1=O (configuration not stated) [Allantoin] (20 µM),1.1 (inactive)
5,CN1CCCN=C1/C=C/c1cccs1 [Pyrantel tartrate] (20 µM),1.04 (inactive)
6,CCN1CCN(c2cc3c(cc2F)c(=O)c(C(=O)O)cn3C2CC2)CC1 [Enrofloxacin] (20 µM),0.658 (inactive)
7,CCCNC(C)C(=O)Nc1c(C)csc1C(=O)OC (configuration not stated) [Articaine hydrochloride] (20 µM),0.985 (inactive)
8,CCN(CC)CC(=O)Nc1c(C)cccc1C [Lidocaine hydrochloride] (20 µM),0.95 (inactive)
9,CCn1cc(C(=O)O)c(=O)c2cc(F)c(N3CCNC(C)C3)c(F)c21 (configuration not stated) [Lomefloxacin hydrochloride] (20 µM),0.781 (active)
10,C[C@]12CCC(=O)C=C1CC[C@@H]1[C@@H]2C(=O)C[C@@]2(C)[C@H]1CC[C@]2(O)C(=O)CO [Cortisone] (20 µM),1 (inactive)
11,CCN(CC)CCNC(=O)c1cc(Cl)c(N)cc1OC [Metoclopramide monohydrochloride] (20 µM),0.875 (inactive)
12,C[C@@H](CN1CC(=O)NC(=O)C1)N1CC(=O)NC(=O)C1 [Dexrazoxane hydrochloride] (20 µM),0.979 (inactive)
13,CCOc1ccc(NC(C)=O)cc1 [Phenacetin] (20 µM),1.07 (inactive)
14,CC(C)C(=O)Nc1ccc([N+](=O)[O-])c(C(F)(F)F)c1 [Flutamide] (20 µM),0.977 (inactive)
15,Cc1ccc2c([nH]c(=O)c3c(=O)cc(C(=O)OCCC(C)C)oc32)c1C [Repirinast] (20 µM),1.01 (inactive)
16,CCCCc1oc2ccccc2c1C(=O)c1cc(I)c(OCCN(CC)CC)c(I)c1 [Amiodarone hydrochloride] (20 µM),0.96 (inactive)
17,NCc1ccc(S(N)(=O)=O)cc1 [Mafenide hydrochloride] (20 µM),1 (inactive)
18,CC[C@@H](CO)NCCN[C@@H](CC)CO [Ethambutol dihydrochloride] (20 µM),1.05 (inactive)
19,Nc1c2ccccc2nc2ccccc12 [Aminacrine] (20 µM),1.15 (inactive)
20,CC(C(=O)O)c1cccc(C(=O)c2ccccc2)c1 (configuration not stated) [Ketoprofen] (20 µM),1.1 (inactive)

row,SMILES,fold change of Putrescine concentration
1,CCOC(=O)[C@H](CCc1ccccc1)N[C@H]1CS[C@H](c2cccs2)CN(CC(=O)O)C1=O [Temocapril hydrochloride] (20 µM),0.997 (inactive)
2,CC(COc1ccccc1)N(CCCl)Cc1ccccc1 (configuration not stated) [Phenoxybenzamine hydrochloride] (20 µM),1.02 (inactive)
3,CC1(C)OC(=O)NC1=O [Dimethadione] (20 µM),1.02 (inactive)
4,c1cnc(N2CCN(Cc3ccc4c(c3)OCO4)CC2)nc1 [Piribedil] (20 µM),1.03 (inactive)
5,O=c1[nH]c(=O)n(C2CCCO2)cc1F (configuration not stated) [Tegafur] (20 µM),1.25 (inactive)
6,Nc1ccc(S(=O)(=O)Nc2ncccn2)cc1 [Sulfadiazine] (20 µM),0.976 (inactive)
7,Cc1onc(-c2c(Cl)cccc2Cl)c1C(=O)N[C@@H]1C(=O)N2[C@@H]1SC(C)(C)[C@@H]2C(=O)O [Dicloxacillin sodium salt hydrate] (20 µM),0.979 (inactive)
8,CN(C)CCC=C1c2ccccc2C=Cc2ccccc21 [Cyclobenzaprine hydrochloride] (20 µM),0.987 (inactive)
9,C#C[C@]1(O)CC[C@H]2[C@@H]3CCc4cc(O)ccc4[C@H]3CC[C@@]21C [Ethinylestradiol] (20 µM),1.05 (inactive)
10,CN1CC(O)c2cc(N=NC(N)=O)c(O)cc21 (configuration not stated) [Carbazochrome] (20 µM),1.05 (inactive)
11,C[C@@H](O[C@H]1OCCN(Cc2n[nH]c(=O)[nH]2)[C@H]1c1ccc(F)cc1)c1cc(C(F)(F)F)cc(C(F)(F)F)c1 [Aprepitant] (20 µM),1.03 (inactive)
12,CCOC(=O)c1c(N)sc2c1CCN(Cc1ccccc1)C2 [Tinoridine hydrochloride] (20 µM),1.01 (inactive)
13,C/C(=C1\CCOC(=O)S1)N(C=O)Cc1cnc(C)nc1N [Cycotiamine] (20 µM),0.971 (inactive)
14,CCN1CCN(C(=O)N[C@@H](C(=O)N[C@@H]2C(=O)N3[C@@H]2SC(C)(C)[C@@H]3C(=O)O)c2ccccc2)C(=O)C1=O [Piperacillin sodium salt] (20 µM),1.17 (inactive)
15,CN1CCN2c3ccccc3Cc3ccccc3C2C1 (configuration not stated) [Mianserine hydrochloride] (20 µM),1.02 (inactive)
16,O=C(Oc1cccc2cccnc12)c1ccccc1 [Benzoxiquine] (20 µM),0.984 (inactive)
17,Cc1cc(=O)n(-c2ccccc2)n1C [Antipyrine] (20 µM),0.999 (inactive)
18,O=C1c2cccc(O)c2C(=O)c2c(O)cccc21 [Danthron] (20 µM),1.24 (inactive)
19,Cc1c(Nc2ncccc2C(=O)O)cccc1C(F)(F)F [Flunixin meglumine] (20 µM),1.07 (inactive)
